# PubChem BioAssay (NCATS)
# Where “and” joins values, the source holds several entries; their conditions need not be identical. Equal entries are not always repeated. Inconclusive results are not listed. A call without a number means that no potency is given here. Calls of active or inactive are those of the source. Calls come from the whole dose curve; as a rule, active = well fitted cell-killing curve with a large enough effect; inconclusive = small, poorly fitted or top-dose-only effect; inactive = flat fitted curve, though single readings scatter.
# Experiment: Cell Viability - LYMP2-018 (AID 985);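 note: compound exposure lasted 24 hr at 37 °C; nearly all actives have a fitted effect of over 50% in size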
# Conditions: LYMP2-018 lymphoblastoid cells, viability (qHTS); series mostly up to 92.2 µM
# Excerpt: NIH Chemical Genomics Center [NCGC]
# NIH Molecular Libraries Screening Centers Network [MLSCN]
# National Institutes of Environmental Health Sciences [NIEHS]
# National Toxicology Program [NTP]
# We have developed a 1536-well cell-based assay for quantitative high throughput screening (qHTS) against a number of cell lines to determine in vitro cytotoxicity of small molecules. This particular assay uses a human lymphoblastoid cell line (LYMP2-018) purchased from Coriell Institute for Medical Research.
# NCGC Assay Protocol Summary:
# The CellTiter-Glo luminescent cell viability assay (Promega) is a homogeneous method to measure the number of viable cells in culture. The end point readout of this assay is based on quantitation of intracellular ATP, an indicator of metabolic activity, using the luciferase reaction. Luciferase catalyzes the oxidation of beetle Luciferin to oxyluciferin and light in the presence of ATP. The luminescent signal is proportional to amount of ATP present.
# Using the CellTiter-Glo luminescent cell viability assay, the amount of cellular ATP was measured in the lymphoblastoid cell line with complete culture medium following compound treatment for 24 hours. The assay was performed in opaque white Kalypsys 1536-well plates. In the screen, tetraoctylammonium bromide was used as positive control. Library compounds were measured for their ability to cause acute toxicity in the cell line, as reflected by a decrease in intracellular ATP levels, in a concentration-dependent manner. […] AC50 values were determined from concentration-response data modeled with the standard Hill equation.
# qHTS protocol for CellTiter Glo lymphoblastoid cellular assay
# [Step] [Parameter] [Value] [Description]
# 1. Reagent; 5 uL; 2500 lymphoblastoid cells/well
# 2. Time; 5 hr; 37 C incubation
# 4. Controls; 23 nL; Tetraoctylammonium bromide 6.4pM to 92 uM
# 5. Time; 24 hr; 37 C incubation
# 6. Reagent; 5 uL; CellTiter Glo reagent
# 7. Time; 30 min; Room Temperature
# 8. Detection; Luminescence; Viewlux plate reader
# Keywords: cell viability, cytotoxicity, lymphoblastoid cell line, luminescence, NTPHTS, NTPHTS_NCGC, NIEHS, DSSTox, MLSMR, MLSCN, NIH Roadmap, qHTS, NCGC
# Potency is the fitted concentration of half-maximal effect.
row,SMILES,Potency
1,Clc1ccc(COC(Cn2ccnc2)c2ccc(Cl)cc2Cl)cc1 (configuration not stated),50.1 µM (active)
2,Oc1ccccc1-c1ccccc1,inactive
3,Oc1cccc2cccnc12,12.6 µM (active) and 10 µM (active)
4,N[C@@H](Cc1ccc(N(CCCl)CCCl)cc1)C(=O)O,25.1 µM (active)
5,OCCOc1ccccc1,inactive
6,NCC(O)c1ccc(O)cc1 (configuration not stated),inactive
7,CNCC(O)c1ccc(O)cc1 (configuration not stated),inactive
8,CCOP(=S)(OCC)Oc1cc(C)nc(C(C)C)n1,inactive
9,CCCC(C)(COC(N)=O)COC(=O)NC(C)C (configuration not stated),inactive
10,CC(=O)Oc1ccccc1C(=O)Nc1ncc([N+](=O)[O-])s1,39.8 µM (active)
11,c1ccc2c(c1)Nc1ccccc1S2,inactive
12,Oc1ccc(Cl)cc1Cc1ccccc1,inactive
